The list is not random: actives were taken first. Their share in the collection is about 5.2%.
Tau fibril ThT: qHTS for Inhibitors of Tau Fibril Formation, Thioflavin T Binding | Microtubule-associated protein tau (Homo sapiens), P10636 | recombinant tau K18 P301L, heparin-induced fibrillization, ThT fluorescence | Potency, µM (doses to about 57.4 µM), for inactives: at the top dose activity, negative = inhibition, most hits filed as inhibitors | hit rate 2.1% among 270,000; further: potency means the concentration at half of the fitted maximal effect; nearly all actives have a fitted effect of over 55% in size
Target sequence (P10636 561-689 P618L limits assumed): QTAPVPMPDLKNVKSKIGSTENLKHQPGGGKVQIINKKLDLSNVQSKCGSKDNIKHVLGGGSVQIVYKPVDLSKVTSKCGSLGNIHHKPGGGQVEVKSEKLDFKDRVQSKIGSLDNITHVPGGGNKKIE
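ThT emission at 510 nm, taken 1 hr after adding 30 uM dye, quantifies aggregates formed when 20 uM heparin acts on human tau K18 P301L for 6 hr at 37 C.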
Coupling enz: qHTS Assay for Inhibitors of Fructose-1,6-bisphosphate Aldolase from Giardia Lamblia: Coupling assay counterscreen. coupling enzyme system counterscreen, AmpLite Red fluorescence. activity change, negative = inhibition, % at 58.2 µM, hits read low. hit rate 0.67% among 290,000. AID 2472, 2010; in the data active means activity change below about -30%
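Compounds tested against the coupling enzymes alone at 57.5 uM final; readout was AmpLite Red fluorescence (525/598 nm) after 20 min at RT.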
Tau fluor cs: Counterscreen qHTS for Inhibitors of Tau Fibril Formation, Fluorescence Polarization | AID 1463, 2008 | hit rate 0.93% among 280,000 | tau K18 P301L Alexa594 fluorescence, heparin fibrillization | Potency, µM (titrated, usually from 57.7 µM), for inactives: at the highest dose activity change, negative = decrease; further: potency means the concentration at half of the fitted maximal effect; nearly all actives have a fitted effect of over 55% in size
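Human tau K18 P301L (15 uM unlabeled, 0.24 uM Alexa 594-labeled) in 100 mM sodium acetate pH 7 with 20 uM heparin, 6 hr at 37 C. ThT 30 uM added, 1 hr ambient; Alexa 594 FP and total fluorescence read at 555/632 nm.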
Sfp PPTase inh: qHTS Assay for Inhibitors of Bacillus subtilis Sfp phosphopantetheinyl transferase (PPTase); 4'-phosphopantetheinyl transferase ffp (Bacillus subtilis), Q9F4F7; Biochemical Sfp PPTase activity, qHTS; Potency, µM, without a hit: largest response in the series, negative = inhibition, most hits filed as inhibitors; hit rate 3.5% among 310,000; AID 1490, 2009;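 further: the enzyme is Sfp with the accession as filed and its product quenches rhodamine fluorescence; potency means the concentration at half of the fitted maximal effect; 0% = enzyme reaction without inhibitor and -100% = no enzyme wells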
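Fluorescence-quenching assay with 15 nM Sfp, 5 uM rhodamine-CoA and 12.5 uM BHQ-2-labelled ybbR peptide in pH 7.6 Hepes/MgCl2 buffer. Enzyme was pre-incubated with compound for 15 min at room temperature. Rate was taken from the 30-min fluorescence change (525/598 nm).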
Tau FP inhib: qHTS for Inhibitors of Tau Fibril Formation, Fluorescence Polarization. K18 P301L tau heparin fibrillization, Alexa594 FP, 6 h. Potency, µM (highest dose often 57.7 µM), without a hit: at the highest dose activity, negative = inhibition, usual class: inhibitors. hit rate 0.39% among 280,000. AID 1468, 2008; further: potency means the concentration at half of the fitted maximal effect; nearly all actives have a fitted effect of over 55% in size
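Compound effects on tau fibrillization are measured by Alexa 594 fluorescence polarization (ex 555, em 632 nm). K18 P301L tau is used at 15 uM with 0.24 uM labeled tracer, and 20 uM heparin induces aggregation over 6 hr at 37 C.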
Numbers without * were called inactive; ? = inconclusive; / = no result given; [ ] = another dose, or the depositor's remark. Unless noted, the call rests on the fitted dose curve; in most records, active means well fitted curve in the direction sought with a large enough effect; inconclusive means small, poorly fitted or top-dose-only effect, or another doubt; inactive means no such curve, though single readings can be large; an effect the other way counts as inactive or inconclusive. Unless noted, on the % scale 0 is the no-effect control and ±100 the full control effect.

SMILES	Tau fibril ThT	Coupling enz	Tau fluor cs	Sfp PPTase inh	Tau FP inhib
CC1=Nc2nc(N3CCCCC3)c(C#N)c3c4c(nc(c23)N1)N(c1ccc(C(C)C)cc1)C(=O)C4	13µM*	0	-30%	?	?
COc1ccccc1N1CCN(C(=O)c2cc(=O)c3ccc(C)cc3o2)CC1	/	2	/	-7%	/
CC(=O)c1sc(C(=O)O)c(-c2ccco2)c1-c1ccco1	-9%	-5	1%	18µM*	6%
Cc1ccc(CCNC(=O)C(NS(=O)(=O)c2ccc3c(c2)oc(=O)n3C)C(C)C)cc1 (stereo not given)	6%	/	2%	/	0%
CCOC(=O)c1cnc2c(N=Nc3ccccc3)c(N)nn2c1N	2.5µM*	1	-11%	11%	0%
CCCn1c(SCC(=O)NC(=O)NCc2ccco2)n[nH]c1=O	-8%	-8	0%	22µM*	4%
CCC(=O)c1ccc(NC(C)=O)cc1O	0%	4	-11%	15%	-5%
CC(=O)Nc1ccc(N2C(C(C)=O)=NN(c3ccccc3)C2c2cccs2)cc1 (stereo not given)	?	-1	25µM*[quencher]	0%	0%
O=C(Nc1ccc(N2CCOCC2)cc1)c1ccc([N+](=O)[O-])cc1	2.8µM*	-5	-19%	-8%	1%
Sc1oc(-c2ccccc2)cc1C=Nc1ccccc1	8.9µM*	-4	18µM*[quencher]	-15%	5%
COc1ccc(NC(=O)C2CCCN(S(=O)(=O)c3ccc4c(c3)CCCC(=O)N4)C2)c(OC)c1 (stereo not given)	1%	/	-7%	/	-1%
CC(C)CC(=O)/C(=C/c1ccc(N(C)C)cc1)n1cncn1	/	-2	/	10%	/
CC(C)CN(C(=O)COC(=O)c1ccc2c(c1)NC(=O)CS2)C1CCS(=O)(=O)C1 (stereo not given)	?	0	-6%	50µM*	-5%
CCOC(=O)C1/C(=N\O)CC(C)(O)C(C(=O)OCC)C1c1ccc(N(C)C)cc1 (stereo not given)	?	-19	-20%	50µM*	-2%
O=[N+]([O-])c1ccc(Nc2nc(N/N=C\c3ccc4c(c3)OCO4)nc(N3CCCCC3)n2)cc1	32µM*	-2	?	32%	8%
COc1ccc(NC(=S)NCCc2ccccc2OC)c(OC)c1	-14%	3	-19%	89µM*	2%
Cc1noc(-c2ccc(CSCCC(=O)O)cc2)c1NC(=O)OC(C)c1ccccc1Cl (stereo not given)	/	5	/	1%	/
CCC1CN(C(=O)N2CCC(C(=O)NCCc3ccccc3C)CC2)c2ccccc2O1 (stereo not given)	-15%	/	-12%	/	16%
CC(C)(C)n1nnnc1C(c1ccncc1)N(Cc1ccccc1)Cc1ccco1 (stereo not given)	-13%	-8	-1%	50µM*	0%
FC(F)(F)c1nc(=S)c2ccccc2[nH]1	?	-5	-2%	20µM*	-18%
Cc1ccc(C)c(N2CCN(c3nc4ccc(Cl)cc4n4cnnc34)CC2)c1	1%	/	0%	/	-5%
CO/N=C/c1ccc(Sc2ccccc2)c([N+](=O)[O-])c1	?	2	?	-16%	-4%
CCOc1ccc(C2C(C(=O)c3ccc(C)o3)=C(O)C(=O)N2c2nc(C)c(C(=O)OC)s2)cc1 (stereo not given)	/	9	/	50µM*	/
Cc1ccc(NS(=O)(=O)c2ccc(-c3cc(C)no3)cc2)c(C)c1	-4%	/	-30%	/	-12%
Cc1cc(Nc2cccc(F)c2)nc(-c2ccccc2O)n1	-9%	-3	?	6%	11µM*
SMILES	Tau fibril ThT	Coupling enz	Tau fluor cs	Sfp PPTase inh	Tau FP inhib
COc1ccc2[nH]c3c(=O)n(Cc4ccc(C(=O)N5CCC(C(N)=O)CC5)cc4)c(=S)[nH]c3c2c1	?	5	-25%	22µM*	-4%
COc1ccc(Nc2nc(S(=O)(=O)c3ccc(C)cc3)c(Cl)s2)cc1	-17%	-5	10µM*[quencher]	7%	4%
COc1ccccc1CNC(=O)CCCn1c(=O)c2cccn2c2ccccc21	-19%	/	-29%	/	-13%
CN(C)CCCN(C(=O)c1cc(-c2cccs2)nc2ccccc12)c1nc2ccc(F)cc2s1	/	/	/	50µM*	/
O=C(CN1CCCCC1)Nc1nnc(-c2ccccc2)s1	-11%	-3	-10%	3%	-4%
O=c1cc(-c2ccc(O)cc2O)oc2ccccc12	-18%	-1	-16%	-3%	5%

Assay outcomes from PubChem.
